The record followed here is PubChem BioAssay.

The structures appear in SMILES notation. Values without a mark were called inactive. For some assays here: Results with a measured potency or affinity are listed apart. Calls of active or inactive are those of the source. Unless noted, no rule for the calls is given here.

Assay [1] is described as follows: antimalarial activity against Dd2 strain (AID 2302;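 active = growth inhibition above 50% at the single 2 µM test dose, taken to imply half-maximal potency below 2 µM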;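 also: 0% = DMSO untreated growth and 100% = chloroquine plus artemisinin killed control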). The note with it: P. falciparum Dd2 in RBCs, LDH growth readout, 72 h; at 2 µM; hits give high values.
The nature of assay [2]: HepG2 cytotoxicity, primary screen, cytotoxicity control for P. falciparum antimalarial project, cell-based, ATP luminescence (AID 2303;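 active = inhibition above 50%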;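 also: 0% = DMSO wells and 100% = digitonin-killed cells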). The following applies: HepG2 viability, 24-48 h, at 10 µM, hits give high values.
Assay [3] has as its target L-lactate dehydrogenase (Plasmodium falciparum (isolate CDC / Honduras)) (UniProt Q27743). In words: PfLDH activity inhibition – cell lysate, 3D7 strain, counter-screen for P. falciparum growth inhibition project (AID 2304).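 Also: 0% = vehicle and 100% = reference inhibitor.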 The note with it: P. falciparum 3D7 crude extract, LDH APAD/NBT absorbance; at 2 µM; hits give high values. Background: Counterscreens check selectivity or assay interference.

Assay [4] can be described thus: inhibition of 3D7 malaria parasite growth – strain 3D7 (AID 2306).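 Also: 0% = DMSO wells and 100% = chloroquine plus artemisinin control wells.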 The following applies: P. falciparum 3D7 erythrocytic growth, LDH absorbance, 72 h; at 2 µM; hits give high values.
In assay [5] the target is Calcium-dependent protein kinase 1 (Plasmodium falciparum (isolate 3D7)) (UniProt P62344). In words: PfCDPK1 kinase inhibitors, biochemical, TCAMS library (AID 1159585; cut-off not given, nearly all actives have IC50 up to about 0.98 µM;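 also: inhibitors leave more ATP so luminescence rises with inhibition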). The following applies: recombinant PfCDPK1, Kinase-Glo ATP depletion luminescence. For orientation: Kinase-Glo reads ATP consumption through a luciferase reaction.
Calcium-dependent protein kinase 1 (Plasmodium falciparum (isolate 3D7)), sequence (P62344 whole entry, looked up): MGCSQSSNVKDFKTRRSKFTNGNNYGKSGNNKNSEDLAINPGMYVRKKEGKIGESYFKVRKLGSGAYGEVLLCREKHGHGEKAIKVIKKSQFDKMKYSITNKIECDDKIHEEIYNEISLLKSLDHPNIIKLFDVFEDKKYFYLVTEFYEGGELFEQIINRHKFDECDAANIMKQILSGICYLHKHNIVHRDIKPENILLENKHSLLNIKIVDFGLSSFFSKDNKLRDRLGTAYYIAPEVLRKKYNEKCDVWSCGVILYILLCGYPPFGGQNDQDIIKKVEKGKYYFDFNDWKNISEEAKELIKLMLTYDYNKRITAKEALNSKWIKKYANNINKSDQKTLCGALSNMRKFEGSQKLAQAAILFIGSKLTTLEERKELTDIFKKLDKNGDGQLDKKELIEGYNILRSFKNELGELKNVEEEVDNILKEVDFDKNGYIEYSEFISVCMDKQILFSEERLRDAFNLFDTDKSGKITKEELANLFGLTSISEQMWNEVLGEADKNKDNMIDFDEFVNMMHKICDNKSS
Assay [6] deals with Plasmodium falciparum protein kinase 6 (PK6, PF3D7_1337100) (UniProt Q8IDW1). Description: PfPK6 kinase inhibitors, biochemical, TCAMS library (AID 1159586). The following applies: recombinant PfPK6, Kinase-Glo ATP depletion luminescence.
Plasmodium falciparum protein kinase 6 (PK6, PF3D7_1337100), sequence (Q8IDW1 1-305): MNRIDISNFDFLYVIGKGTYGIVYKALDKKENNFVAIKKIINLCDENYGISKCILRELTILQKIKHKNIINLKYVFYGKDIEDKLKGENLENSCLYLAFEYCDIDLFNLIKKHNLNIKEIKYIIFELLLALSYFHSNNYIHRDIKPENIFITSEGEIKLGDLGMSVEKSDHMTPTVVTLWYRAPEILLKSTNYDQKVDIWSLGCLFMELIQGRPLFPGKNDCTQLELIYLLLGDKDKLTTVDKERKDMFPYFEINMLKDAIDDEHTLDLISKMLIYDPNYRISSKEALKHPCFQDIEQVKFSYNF
Assay [7] concerns the target Protein kinase 7 (PK7), Plasmodium falciparum 3D7 (PF3D7_0213400) (UniProt Q7YTF7). Description: inhibition of Plasmodium PK7 catalytic activity – biochemical, TCAMS antimalarial set, Kinase-Glo luminescence (AID 1159587). The following applies: recombinant PfPK7, Kinase-Glo ATP depletion luminescence.
Assay [8] deals with Calcium-dependent protein kinase 4 (Plasmodium falciparum (isolate 3D7)) (UniProt Q8IBS5). In words: PfCDPK4 kinase inhibitors, biochemical, TCAMS library (AID 1159588; cut-off not given, nearly all actives have IC50 up to about 0.91 µM). The note with it: recombinant PfCDPK4, Kinase-Glo ATP depletion luminescence.
Calcium-dependent protein kinase 4 (Plasmodium falciparum (isolate 3D7)), sequence (Q8IBS5 whole entry, looked up): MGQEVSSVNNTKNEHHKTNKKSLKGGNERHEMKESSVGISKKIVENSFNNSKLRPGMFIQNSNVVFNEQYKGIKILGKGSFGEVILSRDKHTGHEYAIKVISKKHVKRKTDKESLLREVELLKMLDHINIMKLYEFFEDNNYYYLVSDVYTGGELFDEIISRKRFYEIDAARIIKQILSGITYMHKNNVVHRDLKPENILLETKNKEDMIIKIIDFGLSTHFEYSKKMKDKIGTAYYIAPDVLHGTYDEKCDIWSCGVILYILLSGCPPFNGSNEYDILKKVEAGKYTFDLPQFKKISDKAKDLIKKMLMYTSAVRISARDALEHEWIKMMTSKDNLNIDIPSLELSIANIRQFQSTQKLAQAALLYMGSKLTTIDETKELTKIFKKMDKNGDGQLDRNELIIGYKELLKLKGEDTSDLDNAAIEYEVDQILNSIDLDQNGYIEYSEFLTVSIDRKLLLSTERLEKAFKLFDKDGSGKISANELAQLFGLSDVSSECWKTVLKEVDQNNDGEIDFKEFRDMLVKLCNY

Protein kinase 7 (PK7), Plasmodium falciparum 3D7 (PF3D7_0213400), sequence (Q7YTF7 1-343): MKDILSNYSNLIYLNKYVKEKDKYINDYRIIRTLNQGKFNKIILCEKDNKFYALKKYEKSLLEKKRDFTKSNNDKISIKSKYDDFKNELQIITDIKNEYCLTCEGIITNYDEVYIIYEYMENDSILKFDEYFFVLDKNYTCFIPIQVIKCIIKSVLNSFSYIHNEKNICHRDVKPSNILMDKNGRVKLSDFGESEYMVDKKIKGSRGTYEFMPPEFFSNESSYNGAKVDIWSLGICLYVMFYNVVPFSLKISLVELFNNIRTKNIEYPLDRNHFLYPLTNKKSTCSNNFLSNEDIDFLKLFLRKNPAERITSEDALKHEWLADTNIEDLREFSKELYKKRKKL
L-lactate dehydrogenase (Plasmodium falciparum (isolate CDC / Honduras)), sequence (Q27743 whole entry, looked up): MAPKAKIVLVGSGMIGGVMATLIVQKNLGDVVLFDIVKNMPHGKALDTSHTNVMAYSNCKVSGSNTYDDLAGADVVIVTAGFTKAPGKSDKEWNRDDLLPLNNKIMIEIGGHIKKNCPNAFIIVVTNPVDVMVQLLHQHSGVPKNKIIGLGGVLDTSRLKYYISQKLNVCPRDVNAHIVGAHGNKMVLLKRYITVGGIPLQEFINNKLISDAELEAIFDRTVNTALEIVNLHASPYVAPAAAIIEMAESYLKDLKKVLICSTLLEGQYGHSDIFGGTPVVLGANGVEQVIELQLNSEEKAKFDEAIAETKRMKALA

Take `Cn1cnc(CCNC(=O)c2ccc(-c3cccc(-c4nc5ccc(C(F)(F)F)cc5[nH]4)c3)cc2)c1`: the growth inhibition in assay [1] was 93% (active); in assay [4], 101% (active). The inhibition was 25% in assay [2] and 3% in assay [3]. Also, the result in assay [5], in assay [6], in assay [7] and in assay [8] was inactive.

Consider `COc1cncc(/C=C/c2cncc(C(=O)NCCc3ccc(Cl)cc3Cl)c2)c1`, for which the growth inhibition in assay [1] is 49%; in assay [4], 99% (active). For the same compound, the inhibition in assay [2] was -3%; in assay [3], -9%. In addition, the outcome in assay [5], in assay [6], in assay [7] and in assay [8] was inactive.

On to `CCCCCCN1CCC(NCc2ccc(C(F)(F)F)cc2)CC1`, for which the growth inhibition is 47% in assay [1] and 100% (active) in assay [4]. Also, the inhibition in assay [2] was 11%; in assay [3], -2%. Also, the outcome in assay [5], in assay [6], in assay [7] and in assay [8] was inactive.

`O=C(NCC1CCN(Cc2ccc3c(c2)OCCO3)C1)c1cc(-c2ccccc2F)cs1` (configuration not stated): the values for the growth inhibition in assay [1] and in assay [4] were -1% and 95% (active), respectively. For the same compound, the inhibition in assay [2] was 18%; in assay [3], 4%. The result in assay [5], in assay [6], in assay [7] and in assay [8] was inactive.

For `COCc1cc(C)nc2sc(C(=O)Nc3cc(C(C)(C)C)ccc3O)c(N)c12`, the growth inhibition in assay [1] was 57% (active); in assay [4], 85% (active). The inhibition in assay [2] was -9%; in assay [3], -2%. For the same compound, the result in assay [5], in assay [6], in assay [7] and in assay [8] was inactive.

As for `COc1ccc(CNC2CCN(C)CC2)cc1-c1cccc(S(=O)(=O)NCc2ccccc2)c1`, the growth inhibition was 7% in assay [1] and 101% (active) in assay [4]. Further, the inhibition is 43% in assay [2] and -1% in assay [3]. Further, the outcome in assay [5], in assay [6], in assay [7] and in assay [8] was inactive.

Consider `Oc1ccc2c(c1CNC1CCCCC1)CCCC2`, for which the growth inhibition in assay [1] is 94% (active); in assay [4] it was 98% (active). Also, the inhibition in assay [2] is 0%; in assay [3] it was -3%. Besides, the result in assay [5], in assay [6], in assay [7] and in assay [8] was inactive.

Consider `O=C1NC(=O)C(c2cccc(NC(=O)c3ccncc3)c2)=C1c1ccccc1`, for which the growth inhibition in assay [1] is -3%; in assay [4], 101% (active). Also, the inhibition in assay [2] is 5%; in assay [3], 3%. Further, the result in assay [5], in assay [6], in assay [7] and in assay [8] was inactive.

As for `O=C(NCCN1CCC(c2ncc(-c3ccccc3)o2)CC1)c1ccc(NC(=O)c2ccc(Cl)cc2)cc1`, the growth inhibition in assay [1] was 80% (active); in assay [4], 101% (active). Besides, the inhibition is 32% in assay [2] and -7% in assay [3]. Besides, the result in assay [5], in assay [6], in assay [7] and in assay [8] was inactive.

Consider `COc1ccc(-n2cc(CNCCCn3ccnc3)c(-c3cccc(F)c3)n2)cc1`, for which the growth inhibition in assay [1] was 17%; in assay [4] it was 98% (active). Besides, the values for the inhibition in assay [2] and in assay [3] were 21% and 0%, respectively. The result in assay [5], in assay [6], in assay [7] and in assay [8] was inactive.

`OCCN1CCN(C(=S)NC2CCCCC2)CC1`: the growth inhibition in assay [1] is -1%; in assay [4], 93% (active). Moreover, the inhibition in assay [2] was 49%; in assay [3], 1%. The outcome in assay [5], in assay [6], in assay [7] and in assay [8] was inactive.

Take `CCn1nc(C(=O)NC2CCOc3ccccc32)c2ccccc2c1=O` (configuration not stated): the values for the growth inhibition in assay [1] and in assay [4] were 59% (active) and 86% (active), respectively. The values for the inhibition in assay [2] and in assay [3] were 13% and 0%, respectively. The result in assay [5], in assay [6], in assay [7] and in assay [8] was inactive.

As for `CC(C)C1=NCc2ccc([N+](=O)[O-])cc2C(=O)N1`, the results for the growth inhibition in assay [1] and in assay [4] were -1% and 98% (active), respectively. In addition, the inhibition in assay [2] is 6%; in assay [3], 4%. The outcome in assay [5], in assay [6], in assay [7] and in assay [8] was inactive.

In the case of `O=C(Nc1cccc(-c2cccc(F)c2)c1)C1CCN(Cc2ccc(O)cc2)CC1`, the growth inhibition in assay [1] was 2%; in assay [4], 87% (active). Moreover, the figures for the inhibition in assay [2] and in assay [3] were 13% and 3%, respectively. The outcome in assay [5], in assay [6], in assay [7] and in assay [8] was inactive.

With `O=C(Nc1ccc(C(F)(F)F)cc1)c1ccc(S(=O)(=O)NC2CCN(Cc3ccccc3)C2)cc1` (configuration not stated), the growth inhibition in assay [1] is 5%; in assay [4], 101% (active). Moreover, the values for the inhibition in assay [2] and in assay [3] were 42% and 5%, respectively. The result in assay [5], in assay [6], in assay [7] and in assay [8] was inactive.

As to `CC1CN(Cc2cccc(-c3ccc(-c4nc5ccccc5[nH]4)cc3)c2)CC(C)O1` (configuration not stated), the growth inhibition in assay [1] is 88% (active); in assay [4], 90% (active). For the same compound, the inhibition in assay [2] was 37%; in assay [3], -6%. Moreover, the outcome in assay [5], in assay [6], in assay [7] and in assay [8] was inactive.

Turning to `NC(=O)c1ccc(-n2cnc3cc(F)ccc32)cc1OCc1ccccc1C(F)(F)F` (tested in a mixture with another compound), the growth inhibition in assay [1] is 93% (active); in assay [4], 97% (active). Besides, the inhibition in assay [2] was 55% (active); in assay [3] it was 3%. Besides, the result in assay [5], in assay [6], in assay [7] and in assay [8] was inactive.

Consider `CCCCCCc1cnc2nc(N)nc(N)c2c1C`, for which the growth inhibition in assay [1] was 20%; in assay [4] it was 93% (active). In addition, the inhibition is 67% (active) in assay [2] and -8% in assay [3]. The outcome in assay [5], in assay [6], in assay [7] and in assay [8] was inactive.

Consider `NC1CCN(Cc2ccc(-c3ccc(-c4nc5ccc(F)cc5[nH]4)cc3)cc2)C1` (configuration not stated), for which the figures for the growth inhibition in assay [1] and in assay [4] were 99% (active) and 98% (active), respectively. Further, the inhibition was 41% in assay [2] and -3% in assay [3]. In addition, the result in assay [5], in assay [6], in assay [7] and in assay [8] was inactive.

One may read the inhibition as the relative decrease from the control value, in per cent.
